8 compounds from PubChem BioAssay (Tox21) can be followed below.

Structures are written as SMILES. Values joined by “and” are separate entries in the source; they are usually repeats but may differ in a detail not shown here. Equal entries are not always repeated. Results filed as inconclusive are left out. Some structures have more than one record in an assay (separate samples or runs), and their calls can disagree. Active and inactive are the calls of the source. Unless noted, calls follow the shape of the dose curve; as a rule, active = well fitted curve in the direction sought with a large enough effect in the repeat runs; inconclusive = weak or mixed curves; inactive = no such curve, though single readings can be large; an effect the other way counts as inactive or inconclusive.

Assay [1] in a line: qHTS assay to identify small molecule antagonists of the peroxisome proliferator-activated receptor delta (PPARd) signaling pathway - cell viability counter screen (AID 743213). Also: nearly all actives have a fitted effect of over 50% in size. Also: potency is read from the fitted curve at half-maximal effect. In short, it runs like this: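 Agonist-stimulated (L165041, 300 nM final) HEK293H PPARd UAS-bla cells are exposed to compounds for 17 h at 37 C, and ATP-based luminescence (CellTiter-Glo) from the same wells reports cytotoxicity.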
For orientation: qHTS replaces the single test concentration by a dilution series.

Assay [2] can be described thus: qHTS assay to identify small molecule antagonists of the farnesoid-X-receptor (FXR) signaling pathway - cell viability counter screen (AID 743221; active = well fitted cell-killing curve with a large enough effect in the repeat runs, not every such curve was filed as active; also: nearly all actives have a fitted effect of over 50% in size; also: potency is read from the fitted curve at half-maximal effect). In short, it runs like this: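 GeneBLAzer FXR-UAS-bla HEK 293T cells, compound plus chenodeoxycholic acid (50 uM final), 16 h at 37 C. CellTiter-Glo added to the same wells after the beta-lactamase read; luminescence read after 30 min at room temperature as viability.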

The target of assay [3] is Vitamin D3 receptor (Homo sapiens) (UniProt P11473). As to the kind of experiment: qHTS assay to identify small molecule antagonists of the vitamin D receptor (VDR) signaling pathway (AID 743223; active = well fitted inhibition curve with a large enough effect in the signal ratio in the repeat runs, not every such curve was filed as active; the % refers to the signal ratio; also: potency is read from the fitted curve at half-maximal effect). In short, it runs like this:
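VDR-bla cells were treated with compound plus 3 nM final 1alpha,25-dihydroxyvitamin D3 for 16 h at 37C. Beta-lactamase reporter read by B/G FRET substrate fluorescence after 2 h at room temperature. qHTS format.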

A short description of assay [4]: qHTS assay to identify small molecule agonists of the vitamin D receptor (VDR) signaling pathway - cell viability counter screen (AID 743224). Also: nearly all actives have a fitted effect of over 50% in size. Also: potency is read from the fitted curve at half-maximal effect. In short, it runs like this: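 Plated VDR-bla cells (4 h, 37C) received compound, incubated 16 h, then LiveBLAzer substrate 2 h RT; CellTiter-Glo added afterwards, luminescence read at 30 min.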
Assay [5] is described as follows: qHTS assay to identify small molecule antagonists of the vitamin D receptor (VDR) signaling pathway - cell viability counter screen (AID 743225). Also: nearly all actives have a fitted effect of over 50% in size. Also: potency is read from the fitted curve at half-maximal effect. In short, it runs like this: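 VDR-UAS-bla HEK 293T cells were plated and incubated 4 h at 37C, then dosed with compound plus 3 nM (final) 1-alpha,25-dihydroxyvitamin D3 for 16 h. After the 2 h beta-lactamase read, viability in the same wells was read as CellTiter-Glo luminescence after 30 min at room temperature.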

The nature of assay [6]: qHTS assay to identify small molecule agonists of the NFkB signaling pathway - cell viability counter screen (AID 1159515; calls by dose curve; also: nearly all actives have a fitted effect of over 55% in size; also: potency is read from the fitted curve at half-maximal effect). In short, it runs like this:
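Using the same wells as the NFkB reporter read, ME-180 NFkB-bla cells given compounds for 5 hr were assessed for viability via CellTiter-Glo, with luminescence taken after a 30 min room-temperature incubation.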

Assay [7] can be described thus: qHTS assay to identify small molecule agonists of the endoplasmic reticulum stress response signaling pathway - cell viability counter screen (AID 1159517; calls by dose curve; also: nearly all actives have a fitted effect of over 50% in size; also: potency is read from the fitted curve at half-maximal effect). In short, it runs like this: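 Luminescence readout: CellTiter-Glo, 30 min RT, same wells as the ESRE-bla reporter read. HeLa ESRE-bla, 1,500 cells/well, o/n 37 C; cpd 5 hr 37 C/5% CO2.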
Assay [8] can be described thus: qHTS assay to identify small molecule antagonists of the retinoid-related orphan receptor gamma (ROR-gamma) signaling pathway - cell viability counter screen (AID 1159520). Also: nearly all actives have a fitted effect of over 50% in size. Also: potency is read from the fitted curve at half-maximal effect. In short, it runs like this: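 Tet-on ROR gamma CHO cells (1,000/well) were plated 4 hr, given compounds in DMSO for 2 hr at 37 C, then induced with 1 uM final doxycycline for 16 hr. Viability was read as ATP by CellTiter-Glo luminescence after 30 min.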

Assay [9] addresses Nuclear receptor ROR-gamma (Homo sapiens) (UniProt P51449). The assay can be described thus: qHTS assay to identify small molecule antagonists of the retinoid-related orphan receptor gamma (ROR-gamma) signaling pathway (AID 1159521; also: nearly all actives have a fitted effect of over 50% in size; also: potency is read from the fitted curve at half-maximal effect). In short, it runs like this: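 Tet-on ROR-gamma CHO cells with ROR response element-luciferase reporter; compounds added 2 hr before 1 uM doxycycline induction, then 16 hr at 37 C. Antagonism scored as decreased ONE-Glo luminescence.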

Assay [10] can be described thus: qHTS assay to identify small molecule agonists of the AP-1 signaling pathway - cell viability counter screen (AID 1159525; calls by dose curve; also: nearly all actives have a fitted effect of over 55% in size; also: potency is read from the fitted curve at half-maximal effect). In short, it runs like this: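 ME-180 AP-1-bla, 2500 cells/well, Opti-MEM + 0.5% dialyzed FBS; overnight 37 °C; cpd 15-pt titration, 5 h 37 °C; CellTiter-Glo 30 min RT; luminescence read; normalised to TOAB and DMSO controls.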
Assay [11] can be described thus: qHTS assay to identify small molecule agonists of the AP-1 signaling pathway (AID 1159526; calls by dose curve; also: potency is read from the fitted curve at half-maximal effect).
The target of assay [12] is Retinoic acid receptor RXR-alpha (Homo sapiens) (UniProt P19793). The assay can be described thus: qHTS assay to identify small molecule agonists of the RXR signaling pathway (AID 1159527; calls by dose curve; also: nearly all actives have a fitted effect of over 35% in size). In short, it runs like this: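 GeneBLAzer RXR-alpha-UAS-bla HEK 293T cells in 2% charcoal-stripped FBS medium were exposed to compounds for 16 hr at 37 C in agonist mode. Beta-lactamase reporter read as 460/530 nm FRET ratio after 2 hr substrate loading.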
Chain of Retinoic acid receptor RXR-alpha (Homo sapiens) (P19793 whole entry, looked up): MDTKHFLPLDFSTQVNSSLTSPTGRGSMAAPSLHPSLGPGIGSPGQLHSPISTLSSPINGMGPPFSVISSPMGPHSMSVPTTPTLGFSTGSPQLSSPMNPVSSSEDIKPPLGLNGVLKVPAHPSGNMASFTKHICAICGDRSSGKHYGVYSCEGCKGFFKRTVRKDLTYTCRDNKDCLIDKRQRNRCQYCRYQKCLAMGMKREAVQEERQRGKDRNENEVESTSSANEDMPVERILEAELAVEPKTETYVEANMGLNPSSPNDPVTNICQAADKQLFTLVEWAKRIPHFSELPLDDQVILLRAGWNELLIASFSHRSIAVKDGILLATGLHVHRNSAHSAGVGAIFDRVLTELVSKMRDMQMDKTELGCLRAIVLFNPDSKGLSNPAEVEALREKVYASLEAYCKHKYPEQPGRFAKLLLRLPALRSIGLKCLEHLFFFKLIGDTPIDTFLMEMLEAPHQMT

Assay [13] can be described thus: qHTS assay to identify small molecule agonists of the RXR signaling pathway - cell viability counter screen (AID 1159529). Also: nearly all actives have a fitted effect of over 50% in size. Also: potency is read from the fitted curve at half-maximal effect. In short, it runs like this:
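RXR-alpha-UAS-bla HEK 293T cells in medium with 2% charcoal-stripped FBS were pre-incubated 5 hr, then compound-treated 16 hr at 37 C. Viability was read by CellTiter-Glo luminescence in the same wells as the beta-lactamase assay, with tetraoctyl ammonium bromide as positive control.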

The nature of assay [14]: qHTS assay to identify small molecule antagonists of the retinoid acid receptor (RAR) signaling pathway - cell viability counter screen (AID 1159551). Also: nearly all actives have a fitted effect of over 35% in size. Also: potency is read from the fitted curve at half-maximal effect. In short, it runs like this: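 Retinol-stimulated (1 uM final) C3RL4 cells, compound 6 h, 37 C; readout CellTiter-Glo luminescence (ATP) after 30 min RT incubation.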
For assay [15], the target named is Peroxisome proliferator-activated receptor delta (Homo sapiens) (UniProt Q03181). As to the kind of experiment: qHTS assay to identify small molecule antagonists of the peroxisome proliferator-activated receptor delta (PPARd) signaling pathway (AID 743215; active = well fitted inhibition curve with a large enough effect in the signal ratio in the repeat runs, not every such curve was filed as active; the % refers to the signal ratio; also: series mostly up to about 62 µM). In short, it runs like this: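 HEK293H UAS-bla, PPARd; agonist L165041 300 nM final with cpd in DMSO; 37 C 17 h; FRET substrate, RT 2 h; fluorescence intensity.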
Chain of Peroxisome proliferator-activated receptor delta (Homo sapiens) (Q03181 whole entry, looked up): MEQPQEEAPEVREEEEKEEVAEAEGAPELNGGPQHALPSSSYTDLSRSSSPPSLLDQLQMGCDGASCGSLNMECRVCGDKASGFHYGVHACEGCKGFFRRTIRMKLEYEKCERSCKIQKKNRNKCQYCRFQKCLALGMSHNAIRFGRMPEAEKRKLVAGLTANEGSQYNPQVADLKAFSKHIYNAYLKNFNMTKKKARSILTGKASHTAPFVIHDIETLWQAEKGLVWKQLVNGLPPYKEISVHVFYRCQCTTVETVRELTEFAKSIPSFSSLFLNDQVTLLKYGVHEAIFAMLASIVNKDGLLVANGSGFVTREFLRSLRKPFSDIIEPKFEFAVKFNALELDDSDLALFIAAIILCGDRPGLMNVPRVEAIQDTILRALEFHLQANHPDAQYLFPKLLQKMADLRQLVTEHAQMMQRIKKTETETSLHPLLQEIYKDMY

Assay [16] can be described thus: qHTS assay to identify small molecule agonists of the endoplasmic reticulum stress response signaling pathway (AID 1159516; active = well fitted activation curve with a large enough effect in the signal ratio in the repeat runs, not every such curve was filed as active; the % refers to the signal ratio). In short, it runs like this: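 An ESRE-bla HeLa cell assay: compounds were pin-transferred from DMSO onto overnight-plated cells and left 5 hr at 37 C. Substrate was then loaded for 2 hr at room temperature before reading fluorescence at 460 nm and 530 nm.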

Assay [17] can be described thus: qHTS assay to identify small molecule antagonists of the retinoic acid receptor (RAR) signaling pathway (AID 1159552; also: nearly all actives have a fitted effect of over 50% in size). In short, it runs like this: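 Retinol signaling pathway inhibitors screened in C3RL4 RARE-luciferase reporter cells seeded overnight at 37 C, then compounds added with 1 uM (final) retinol as pathway substrate. After 6 hr at 37 C, luciferase luminescence read after 30 min at room temperature.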

The nature of assay [18]: qHTS assay to identify small molecule agonists of the farnesoid-X-receptor (FXR) signaling pathway - cell viability counter screen (AID 743218). Also: nearly all actives have a fitted effect of over 45% in size. Also: potency is read from the fitted curve at half-maximal effect. In short, it runs like this: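 Parallel cytotoxicity test: compound-treated (16 h, 37 C) HEK 293T FXR-bla reporter cells were lysed with CellTiter-Glo and luminescence recorded.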
In assay [19] the target is Bile acid receptor (Homo sapiens) (UniProt Q96RI1). The assay can be described thus: qHTS assay to identify small molecule antagonists of the farnesoid-X-receptor (FXR) signaling pathway (AID 743217; active = well fitted inhibition curve with a large enough effect in the signal ratio in the repeat runs, not every such curve was filed as active; the % refers to the signal ratio). In short, it runs like this:
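GeneBLAzer FXR-UAS-bla HEK 293T, CDCA-stimulated (50 uM final). Compound treatment 16 h, 37 °C. Detection: beta-lactamase cleavage of B/G FRET substrate, fluorescence.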

The target is the same in assay [20]. As to the kind of experiment: qHTS assay to identify small molecule agonists of the farnesoid-X-receptor (FXR) signaling pathway (AID 743220; active = well fitted activation curve with a large enough effect in the signal ratio in the repeat runs, not every such curve was filed as active; the % refers to the signal ratio). In short, it runs like this: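 Beta-lactamase reporter under UAS control in GeneBLAzer FXR HEK 293T cells (5000/well) measured with LiveBLAzer FRET substrate after 2 h at room temperature. Compound exposure lasted 16 h at 37C.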

Chain of Vitamin D3 receptor (Homo sapiens) (P11473 whole entry, looked up): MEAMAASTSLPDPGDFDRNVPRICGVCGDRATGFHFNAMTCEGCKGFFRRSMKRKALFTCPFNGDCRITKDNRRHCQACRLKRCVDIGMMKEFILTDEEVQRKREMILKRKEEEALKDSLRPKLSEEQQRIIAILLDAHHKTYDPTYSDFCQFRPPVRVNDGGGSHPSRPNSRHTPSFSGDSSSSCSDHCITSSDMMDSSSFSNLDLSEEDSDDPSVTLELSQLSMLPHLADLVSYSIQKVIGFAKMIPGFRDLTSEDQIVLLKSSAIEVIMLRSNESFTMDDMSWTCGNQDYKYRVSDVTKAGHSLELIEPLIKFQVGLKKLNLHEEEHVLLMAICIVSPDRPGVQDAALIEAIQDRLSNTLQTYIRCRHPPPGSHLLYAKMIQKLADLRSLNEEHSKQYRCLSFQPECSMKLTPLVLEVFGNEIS
Chain of Bile acid receptor (Homo sapiens) (Q96RI1 whole entry, looked up): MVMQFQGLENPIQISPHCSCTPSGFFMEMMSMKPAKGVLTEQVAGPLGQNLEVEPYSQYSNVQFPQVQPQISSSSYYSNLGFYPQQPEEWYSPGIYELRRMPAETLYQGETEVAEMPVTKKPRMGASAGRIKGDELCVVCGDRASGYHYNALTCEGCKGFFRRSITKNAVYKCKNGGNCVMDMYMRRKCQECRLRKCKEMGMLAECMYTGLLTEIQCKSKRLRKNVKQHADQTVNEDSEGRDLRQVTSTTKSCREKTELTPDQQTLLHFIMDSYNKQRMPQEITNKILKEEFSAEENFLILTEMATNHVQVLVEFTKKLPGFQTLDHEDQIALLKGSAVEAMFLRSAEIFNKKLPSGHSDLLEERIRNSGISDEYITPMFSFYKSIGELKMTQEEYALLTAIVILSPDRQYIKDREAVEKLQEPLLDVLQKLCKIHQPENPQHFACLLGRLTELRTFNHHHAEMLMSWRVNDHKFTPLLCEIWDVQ

Turning to `Nc1ccc(-c2ccc(N)c(Cl)c2)cc1Cl`, the Potency entry in assay [1], in assay [2], in assay [3], in assay [4], in assay [5] and in [6] was “inactive” in each case. The Potency entry in assay [7], in assay [10], in assay [11], in [12], in [13] and in assay [14] was “inactive” each time. Also, the Potency entry in assay [8] is “inactive and 48.6 µM (active)”; in assay [9] it was 68.6 µM (active).

On to `CCOP(=S)(OCC)Oc1ccc2c(C)c(Cl)c(=O)oc2c1`, for which the Potency result in assay [1], in [2], in assay [4], in assay [5], in assay [6] and in assay [7] was “inactive” in each case. The Potency result in assay [8], in assay [9], in assay [11], in assay [13], in assay [14] and in [17] was “inactive” in each case. In addition, the outcome in [15] and in [16] was inactive.

As to `CCCCCCCCn1cc[n+](C)c1`, the Potency entry in assay [1], in assay [2], in assay [3], in [6], in assay [7] and in assay [8] was “inactive” in each case. Further, the Potency entry in [11], in assay [13], in assay [14] and in [17] was “inactive” in each case. Also, the outcome in assay [16] was inactive.

Take `CC[N+]1(C)CCCC1`: the Potency result in assay [1], in assay [2], in assay [4], in assay [5], in assay [6] and in assay [7] was “inactive” in each case. Besides, the Potency entry in [8], in [9], in assay [11], in assay [12], in [13] and in assay [14] was “inactive” in each case. In assay [16], the result was inactive.

`CCCC[n+]1ccccc1C`: the Potency result in assay [1], in assay [2], in [4], in assay [5], in [6] and in [7] was “inactive” each time. Besides, the Potency entry in assay [8], in [9], in assay [11], in [12], in assay [13] and in [14] was “inactive” in each case. Further, the compound was classed as inactive in [16].

On to `CCCCCCCCCCCCn1cc[n+](C)c1`, for which the Potency in [3] is 55 µM (active); in [6] it was 34.8 µM (active) and inactive; in [10], 49.4 µM (active) and inactive; in assay [11], “inactive and 43.4 µM (active)”; in assay [14], 49 µM (active) and inactive. The outcome in assay [16] was inactive. The Potency result in assay [12] was “inactive”.

For `O=C(O)c1nc(Cl)ccc1Cl`, the Potency result in assay [1], in [18], in [2], in assay [4], in assay [5] and in assay [6] was “inactive” in each case. Moreover, the Potency result in assay [7], in assay [8], in assay [9], in [11], in assay [12] and in assay [13] was “inactive” each time. In assay [14], the Potency result was “inactive”. Also, the call in assay [16] was inactive.

Turning to `CCCCCCCCCCCCCC[P+](CCCCCC)(CCCCCC)CCCCCC`, the Potency in assay [1] is 15.6 µM (active) and 3.92 µM (active); in assay [18], 13.9 µM (active) and 24.7 µM (active) and inactive; in [2], 22 µM (active) and 15.6 µM (active) and inactive; in assay [4] it was 9.82 µM (active) and 5.54 µM (active); in assay [5], 19.6 µM (active) and 17.5 µM (active); in assay [6], 19.6 µM (active) and 24.7 µM (active) and inactive. The Potency in assay [7] is 31 µM (active) and 27.8 µM (active) and inactive; in assay [8], 9.73 µM (active) and 19.5 µM (active); in [13], 8.75 µM (active) and 15.6 µM (active); in assay [14] it was 27.4 µM (active) and 27.5 µM (active) and inactive. Also, the Potency result in assay [19] and in assay [11] was “inactive” in each case. The result in assay [20] and in assay [16] was inactive.
